In the library only some 4.1% were active in any assay of this set; here they are far more common.
PglD DTNB: blocks C. jejuni PglD acetyltransferase activity; purified PglD enzyme, DTNB colorimetric CoA detection; inhibition, % at 12.5 µM; 0.098% of 360,000 active; in the data active = inhibition above about 16%, passing the limit was not always enough; inconclusive = no clear call, values can overlap the other calls
Env fusion inh: inhibitors of HIV Env-mediated cell fusion. HeLa-JRFL Env/CEM21 cell fusion, luciferase. inhibition, % at 12.3 µM. 1.1% of 360,000 active;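 active = mean replicate inhibition score of at least 50 and every replicate individually at or above 50; inconclusive = only one of the two criteria met; inactive = mean below 50 and not all replicates reaching 50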
NSD2 inh: NSD2 (human) methyltransferase inhibition; NSD2 peptide methylation, AlphaScreen, 120 min; AID 743445; 0.54% of 310,000 active; O96028; inhibition, % at 12.5 µM; in the data active = inhibition above about 50%
Casp6 inh: blocks human caspase-6 cleavage activity. P55212. purified caspase-6, Z-VEID-R110 cleavage fluorescence. 0.53% of 350,000 active. AID 686996. inhibition, % at 12.5 µM;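 active = mean inhibition across replicates at least about 35%, with every replicate also reaching that limit, limit read from the data; inconclusive = only one of the two criteria met; inactive = neither criterion met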
Target sequence (P55212 24-179 limits assumed): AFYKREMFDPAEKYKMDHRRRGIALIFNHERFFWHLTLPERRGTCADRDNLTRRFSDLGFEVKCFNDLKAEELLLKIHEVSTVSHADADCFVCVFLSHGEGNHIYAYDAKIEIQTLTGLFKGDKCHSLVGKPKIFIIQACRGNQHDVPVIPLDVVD
Target sequence (P55212 194-293 limits assumed): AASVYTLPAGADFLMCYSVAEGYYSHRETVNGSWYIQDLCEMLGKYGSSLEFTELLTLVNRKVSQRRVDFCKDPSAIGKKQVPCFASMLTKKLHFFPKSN
F508del corr: CFTR F508del correction in bronchial cells; activity (quench increase), % at 7.58 µM; CFBE cells, YFP halide quenching; stimulated with forskolin plus potentiator P3; % fluorescence drop versus neutral controls; 0.36% of 350,000 active;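 active = mean added fluorescence quench of at least 8% versus neutral control, with both replicates also reaching 8%; inconclusive = only one of the mean or replicate conditions met; inactive = mean below 8% and not both replicates reaching 8%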;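 note: cells transiently co-express mutant CFTR-F508del with the halide-sensitive YFP; corrector assay measuring rescue of mutant channel to the surface after 24 h compound exposure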
ALR inh: human ALR oxidase inhibition via reduced H2O2; purified ALR, DTT oxidation, H2O2 HRP-luminol luminescence; 3.8% of 290,000 active; inhibition, % (no concentration beside the values); P55789;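 active = mean replicate inhibition above about 79%, with every replicate also reaching it, limit read from the data; inconclusive = only one of the two criteria met; inactive = mean below limit and not every replicate reaching it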
Target sequence (P55789 whole entry, looked up): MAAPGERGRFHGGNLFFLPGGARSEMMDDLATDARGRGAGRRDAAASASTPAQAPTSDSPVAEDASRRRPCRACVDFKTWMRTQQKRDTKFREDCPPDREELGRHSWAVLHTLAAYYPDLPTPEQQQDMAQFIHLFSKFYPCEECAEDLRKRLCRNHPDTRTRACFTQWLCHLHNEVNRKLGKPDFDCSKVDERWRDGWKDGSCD
Hits are given with their value; – = inactive; ? = inconclusive; · = no result shown; [ ] = dose if it differs, or a comment.

SMILES	PglD DTNB	Env fusion inh	NSD2 inh	Casp6 inh	F508del corr	ALR inh
Cc1nnc(SCc2ccc(CSc3nnc(C)c(=O)[nH]3)cc2)[nH]c1=O	·	–	–	–	–	–
CC(/C=N/n1c(-c2ccccc2)n[nH]c1=S)=C\c1ccco1	·	·	–	·	·	?
Cc1cc(C)n(-c2ccc3cccc(NS(C)(=O)=O)c3n2)n1	–	60	–	·	·	–
COCCNC(=O)c1cc2c(c(-c3cccc(-c4cccc(F)c4)c3)n1)[C@H](CCO)N([S@@](=O)C(C)(C)C)C2	–	–	·	–	–	·
Cc1cccc(S(=O)(=O)Nc2nc3ccccc3nc2Nc2cccc(C(=O)O)c2)c1	–	–	–	–	–	97.7
C[C@@H]1CN([C@H](C)CO)C(=O)c2cc(NS(C)(=O)=O)ccc2O[C@H]1CN(C)CC1CCCCC1	–	–	·	–	–	·
Cc1cc(N(C)C)ccc1N=Nc1ccc2ncccc2c1	–	–	·	–	–	94
COc1c(F)c(F)c(C(=O)O)c(Nc2ccc(C)cc2C)c1F	·	–	–	–	–	96.9
Cc1noc(C)c1NC(=O)N(C)C[C@@H]1OCCCC[C@H](C)Oc2ccc(NS(=O)(=O)c3cn(C)cn3)cc2C(=O)N([C@@H](C)CO)C[C@@H]1C	–	–	·	·	–	·
Cc1ccc2nc(-c3cccnc3)c(Nc3ccccc3C)n2c1	–	–	–	–	–	82
CC(/C=N/n1c(-c2ccc(C)cc2)n[nH]c1=S)=C\c1ccco1	·	–	–	·	·	97.1
COCC#Cc1cnc2c(c1)C(=O)N([C@H](C)CO)C[C@H](C)[C@H](CN(C)S(C)(=O)=O)O2	–	·	·	–	–	·
COCc1ccc(C(=O)N2CCCC(Nc3ccc(C(C)C)cc3)C2)s1 (stereo unspecified)	–	–	–	–	–	93
CCCNC(=O)c1cc2c(c(-c3cccc(-c4cccc(F)c4)c3)n1)[C@H](CCO)N([S@@](=O)C(C)(C)C)C2	–	–	·	–	–	·
O=C(Nc1ccc(N2CCCC2)cc1)C(Cl)c1ccccc1 (stereo unspecified)	–	·	·	·	·	97.8
CC1(C(=O)NCc2ccccc2)CCC(=O)N1C1CCN(Cc2ccccc2)CC1 (stereo unspecified)	·	?	·	–	–	·
Cc1ccc(NC(=O)CSc2ncc(S(=O)(=O)c3ccccc3)c(=O)[nH]2)cc1C	–	·	–	·	·	100
COc1cccc(NC(=O)N2C[C@H](O)COC[C@H]3O[C@H](CC(=O)NC4CCCC4)CC[C@@H]32)c1	–	·	·	–	–	·
C[C@@H]1CN([C@H](C)CO)C(=O)c2cc(N(C)C)ccc2O[C@@H](C)CCCCO[C@@H]1CN(C)C(=O)Cc1ccccc1	–	–	·	–	–	·
Nc1nc(-c2cc3c(cc2Cl)OCCO3)cs1	–	–	–	–	–	99.4
O=C(C[C@@H]1CC[C@H](NC(=O)c2cccc(F)c2)[C@H](CO)O1)NCc1ccc(Oc2ccccc2)cc1	–	62[16.7 µM]	·	–	–	·
COc1cccc(C(=O)Nc2ccc3c(c2)C(=O)N(C)C[C@@H](OC)[C@@H](C)CN[C@H](C)CO3)c1	–	–	·	·	–	·
COC(=O)c1sc(N2C(=O)C(=O)/C(=C(/O)c3ccc(C)cc3)C2c2ccco2)nc1C (stereo unspecified)	·	·	·	·	·	92
CN(C)c1ccc(N=C/C=C2\N(C)c3ccccc3C2(C)C)cc1	–	·	–	·	·	99.0
COc1cccc(C#Cc2ccc([C@H]3[C@@H](CO)N(C(=O)C4CCCCC4)[C@H]3C#N)cc2)c1	–	–	·	–	–	·
SMILES	PglD DTNB	Env fusion inh	NSD2 inh	Casp6 inh	F508del corr	ALR inh
COc1ccc(C)cc1NCc1cccc(OC)c1OC	–	–	–	·	·	–
CCc1noc(C)c1C(=O)Nc1ccc(S(=O)(=O)N2CCCC(C)C2)cc1 (stereo unspecified)	–	–	–	42	–	–
CCOC(=O)c1c(NC(=S)Nc2ccccc2)sc2c1CCN(CC)C2	–	·	–	·	·	87
CCn1ccnc1CNC(=O)CC1C(=O)NCCN1Cc1ccccc1F (stereo unspecified)	–	–	–	–	–	–
C[C@H]1CCCCO[C@@H](CN(C)C(=O)Nc2ccccc2)[C@@H](C)CN([C@@H](C)CO)C(=O)c2cc(NC(=O)Nc3cccc4ccccc34)ccc2O1	–	–	·	–	–	·
C[C@H]1CN([C@@H](C)CO)S(=O)(=O)c2ccc(-c3ccncc3)cc2O[C@H]1CN(C)Cc1ccncc1	·	–	·	·	–	·
Cc1ccc(CCNC(=O)CS(=O)Cc2nc(-c3cccs3)oc2C)cc1 (stereo unspecified)	·	–	–	–	–	·
O=C(O)c1cccc(NC(=S)NC(=O)c2ccc(-c3ccc(Cl)cc3)o2)c1	–	–	–	–	–	–
Nc1nc(SCC(=O)N2CCN(c3ccccc3)CC2)n[nH]1	–	–	–	–	–	–
CC(C)CC(COCc1ccc(C(F)(F)F)cc1)N1CCN(C(=O)c2ccc(C(F)(F)F)cc2)CCC1=O (stereo unspecified)	–	58	·	–	–	–
COc1ccc(S(=O)(=O)/N=C2\C=C(Nc3ccc(O)cc3)C(=O)c3ccccc32)cc1	–	75	51	78	–	·
CC(C)C[C@H]1CNC(=S)N1C[C@H]1CCCN1C[C@H](Cc1ccc(O)cc1)N1C[C@H](Cc2ccccc2)N(CC2CCCCCC2)C1=S	–	94	·	–	–	·
COc1ccc(-c2cnc3c(c2)C(=O)N([C@H](C)CO)C[C@H](C)[C@H](CN(C)Cc2ccc(C(=O)O)cc2)O3)cc1	–	–	·	–	–	·
C=CCc1c(O)nc(SCC(=O)c2ccccc2)[nH]c1=O	–	·	–	·	·	99
CCOc1cc(C(=O)CCC(=O)OCC(=O)Nc2ccc(F)cc2)ccc1O	–	–	–	–	–	·
CCc1cccc(NC(=O)CCS(=O)(=O)c2ccc(Br)cc2)c1	–	–	–	72	–	–
COc1ccc(CNc2oc(-c3cccc4ccccc34)nc2C#N)cc1	–	·	–	–	–	–
CO[C@@H]1CN(C)C(=O)c2cc(NC(=O)NC3CCCCC3)ccc2OC[C@H](C)N(CCc2ccccc2)C[C@H]1C	–	–	·	–	–	·
C[C@H](CO)N1C[C@H](C)[C@@H](CN(C)Cc2ccc(C(=O)O)cc2)Oc2ccc(NS(=O)(=O)c3ccc(F)cc3)cc2CC1=O	·	·	·	–	–	·
CO[C@H]1CN(C)C(=O)c2cccc(C#N)c2OC[C@@H]2O[C@H](CC[C@H]2OC)CCN(C)C(=O)[C@@H]1C	–	–	·	–	–	·
COCC(=O)Nc1ccc2c(c1)[C@H]1C[C@H](CC(=O)NCc3cccc(F)c3)O[C@@H](CO)[C@H]1O2	–	–	·	–	–	·
O=C(CSc1nccc(=O)[nH]1)N1CCN(c2ccccc2)CC1	·	–	–	–	–	92
Cc1ccc(NC(=O)C[C@H]2CC[C@H]3[C@@H](COc4ccc(NC(=O)C5CCCCC5)cc4C(=O)N3C)O2)cc1	·	·	·	·	–	·
O=C(CSCc1ccc(Cl)cc1Cl)Nc1ccc(O)cc1C(=O)O	–	–	–	–	·	98
CC1=C(C(=O)NC2CCCc3c2cnn3-c2ccc(F)cc2F)OCCO1 (stereo unspecified)	–	–	–	–	–	89
CC(=O)NC1=C(N(C)C2CCS(=O)(=O)C2)C(=O)c2ccccc2C1=O (stereo unspecified)	–	–	106.5	–	·	–
O=C(C[C@@H]1CC[C@@H]2[C@H](COC[C@H](O)CN2Cc2ccc(Oc3ccccc3)cc2)O1)N1CCN(c2ccccc2)CC1	–	–	·	–	8.9	·

Compound activity (PubChem)
